Laboratory results published in the supplement of paper PMC12067093, “Discovery and optimisation of a covalent ligand for TRIM25 and its application to targeted protein ubiquitination” (Chemical Science, 2025).
Targets with the largest changes are over-represented here; the source holds about 21,000 in all.

compound: CC1Cc2ccccc2N1C(=O)C1CCCN(C1)C(=O)CCl (mixture of isomers) [TRIM25 ligand 11 (diastereomer mixture)]; test: probe-labelled cysteine peptide fold change vs DMSO (competition) (log2 fold change); higher = less target engagement (more negative = stronger competition); details: 10 µM; THP-1; incubation time: 4 h
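Further: competitive chemoproteomic profiling in live THP-1 cells with an iodoacetamide desthiobiotin (IA-DTB) probe, comparing probe-labelled peptide intensities in compound-treated cells against DMSO-treated controls.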

Sequence of UniProt O15160 (O15160 whole entry, looked up): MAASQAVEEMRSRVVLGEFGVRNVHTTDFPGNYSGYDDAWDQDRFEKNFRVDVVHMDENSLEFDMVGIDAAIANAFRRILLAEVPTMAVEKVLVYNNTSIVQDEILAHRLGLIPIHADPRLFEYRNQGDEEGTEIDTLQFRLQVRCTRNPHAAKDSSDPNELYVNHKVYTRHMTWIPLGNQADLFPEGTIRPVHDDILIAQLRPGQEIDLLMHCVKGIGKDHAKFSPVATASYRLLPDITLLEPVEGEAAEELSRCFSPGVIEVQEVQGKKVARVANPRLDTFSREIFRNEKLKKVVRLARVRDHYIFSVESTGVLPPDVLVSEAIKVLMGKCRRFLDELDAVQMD
Sequence of UniProt Q9UIL8 (Q9UIL8 whole entry): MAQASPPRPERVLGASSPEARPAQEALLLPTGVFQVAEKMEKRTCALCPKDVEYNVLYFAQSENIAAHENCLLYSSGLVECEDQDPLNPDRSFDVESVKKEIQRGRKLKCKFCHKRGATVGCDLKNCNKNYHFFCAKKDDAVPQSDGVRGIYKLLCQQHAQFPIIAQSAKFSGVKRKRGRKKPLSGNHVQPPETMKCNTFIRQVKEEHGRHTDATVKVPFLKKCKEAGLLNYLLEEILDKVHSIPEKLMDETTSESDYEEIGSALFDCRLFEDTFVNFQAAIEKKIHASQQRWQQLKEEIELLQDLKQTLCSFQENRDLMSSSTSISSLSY
Sequence of UniProt Q99570 (Q99570 whole entry, looked up): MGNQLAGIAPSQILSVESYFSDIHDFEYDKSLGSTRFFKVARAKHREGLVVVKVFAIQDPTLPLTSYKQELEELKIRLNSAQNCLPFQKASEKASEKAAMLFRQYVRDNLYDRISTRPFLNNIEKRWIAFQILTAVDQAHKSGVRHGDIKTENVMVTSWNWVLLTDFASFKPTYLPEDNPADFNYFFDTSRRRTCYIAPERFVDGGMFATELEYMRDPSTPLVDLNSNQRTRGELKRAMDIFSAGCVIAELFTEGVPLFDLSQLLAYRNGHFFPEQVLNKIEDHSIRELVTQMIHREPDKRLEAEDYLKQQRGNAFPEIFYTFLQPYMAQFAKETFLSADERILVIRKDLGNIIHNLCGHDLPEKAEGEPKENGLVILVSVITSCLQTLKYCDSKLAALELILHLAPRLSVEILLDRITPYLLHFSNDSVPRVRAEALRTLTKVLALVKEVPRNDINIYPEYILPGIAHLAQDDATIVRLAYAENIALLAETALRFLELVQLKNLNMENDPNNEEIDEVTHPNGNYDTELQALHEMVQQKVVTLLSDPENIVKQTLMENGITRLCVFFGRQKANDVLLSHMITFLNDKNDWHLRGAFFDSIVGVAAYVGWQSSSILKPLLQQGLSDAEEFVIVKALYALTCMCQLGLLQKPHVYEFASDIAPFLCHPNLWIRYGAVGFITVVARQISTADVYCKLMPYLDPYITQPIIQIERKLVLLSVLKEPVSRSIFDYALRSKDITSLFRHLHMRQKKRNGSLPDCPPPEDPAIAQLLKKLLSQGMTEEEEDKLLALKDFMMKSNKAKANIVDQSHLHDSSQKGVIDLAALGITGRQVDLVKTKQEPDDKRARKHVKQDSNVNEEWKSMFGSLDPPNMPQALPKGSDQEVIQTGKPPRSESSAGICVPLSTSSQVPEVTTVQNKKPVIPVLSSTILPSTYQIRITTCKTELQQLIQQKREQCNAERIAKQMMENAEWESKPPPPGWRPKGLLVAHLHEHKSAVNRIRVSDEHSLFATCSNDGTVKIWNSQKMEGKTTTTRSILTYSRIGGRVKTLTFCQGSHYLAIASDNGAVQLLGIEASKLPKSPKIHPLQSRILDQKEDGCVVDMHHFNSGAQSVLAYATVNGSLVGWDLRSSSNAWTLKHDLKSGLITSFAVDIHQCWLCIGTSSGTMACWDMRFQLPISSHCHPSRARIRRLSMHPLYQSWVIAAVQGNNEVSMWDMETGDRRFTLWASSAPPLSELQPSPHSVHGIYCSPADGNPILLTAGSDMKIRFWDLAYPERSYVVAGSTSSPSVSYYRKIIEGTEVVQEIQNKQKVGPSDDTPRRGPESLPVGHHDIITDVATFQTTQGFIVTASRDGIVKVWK
Sequence of UniProt Q9BZL4 (Q9BZL4 whole entry, looked up): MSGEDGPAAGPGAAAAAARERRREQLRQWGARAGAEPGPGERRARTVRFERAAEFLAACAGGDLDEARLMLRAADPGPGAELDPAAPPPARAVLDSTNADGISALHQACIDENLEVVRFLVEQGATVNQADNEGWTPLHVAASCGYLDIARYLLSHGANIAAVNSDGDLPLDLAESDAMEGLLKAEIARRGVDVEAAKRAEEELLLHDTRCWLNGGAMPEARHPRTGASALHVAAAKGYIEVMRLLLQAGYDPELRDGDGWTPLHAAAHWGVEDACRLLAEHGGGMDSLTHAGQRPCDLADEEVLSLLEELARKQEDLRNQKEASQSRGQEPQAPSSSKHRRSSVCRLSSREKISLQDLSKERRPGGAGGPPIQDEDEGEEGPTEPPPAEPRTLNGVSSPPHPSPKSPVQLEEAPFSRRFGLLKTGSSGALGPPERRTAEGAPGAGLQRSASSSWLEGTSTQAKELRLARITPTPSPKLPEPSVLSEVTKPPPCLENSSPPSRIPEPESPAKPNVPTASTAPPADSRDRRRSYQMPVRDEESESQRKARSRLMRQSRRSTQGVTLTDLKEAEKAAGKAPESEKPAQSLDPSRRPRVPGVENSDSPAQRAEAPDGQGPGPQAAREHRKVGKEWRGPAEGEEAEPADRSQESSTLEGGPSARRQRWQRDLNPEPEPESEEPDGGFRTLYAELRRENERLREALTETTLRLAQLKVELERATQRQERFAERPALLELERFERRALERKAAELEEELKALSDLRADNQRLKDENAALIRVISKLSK
Sequence of UniProt P12955 (P12955 whole entry, looked up): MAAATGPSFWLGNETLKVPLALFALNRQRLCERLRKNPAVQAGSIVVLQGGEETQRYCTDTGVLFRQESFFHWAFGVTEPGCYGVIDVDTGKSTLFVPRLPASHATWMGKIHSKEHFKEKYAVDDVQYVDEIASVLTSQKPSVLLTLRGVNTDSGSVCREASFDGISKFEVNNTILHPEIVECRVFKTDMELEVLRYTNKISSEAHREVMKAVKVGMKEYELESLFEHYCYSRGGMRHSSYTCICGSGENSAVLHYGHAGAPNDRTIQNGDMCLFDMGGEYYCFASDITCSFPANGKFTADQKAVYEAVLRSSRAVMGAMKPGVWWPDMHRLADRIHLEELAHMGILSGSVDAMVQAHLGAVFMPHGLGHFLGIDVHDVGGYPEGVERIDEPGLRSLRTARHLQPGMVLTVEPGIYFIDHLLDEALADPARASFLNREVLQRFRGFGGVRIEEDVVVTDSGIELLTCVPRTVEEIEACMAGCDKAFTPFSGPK

Target | probe-labelled cysteine peptide fold change
POLR1C_O15160_214_PVHDDILIAQLRPGQEIDLLMHCVK (UniProt O15160) | -0.00122
PPP1R12C_Q9BZL4_297_LLAEHGGGMDSLTHAGQRPCDLADEEVLSLLEELAR (UniProt Q9BZL4) | 0.136
PECAM1_P16284_109_CTVIVNNK (UniProt P16284) | 0.126
PHF11_Q9UIL8_135_NYHFFCAK (UniProt Q9UIL8) | -0.0148
PEPD_P12955_158_GVNTDSGSVCR (UniProt P12955) | 0.0721
PIK3R4_Q99570_955_EQCNAER (UniProt Q99570) | -0.0631

same assay, conditions: 50 µM; THP-1; incubation time: 4 h

Target | probe-labelled cysteine peptide fold change
POLR1C_O15160_214_PVHDDILIAQLRPGQEIDLLMHCVK (UniProt O15160) | -0.0368
PPP1R12C_Q9BZL4_297_LLAEHGGGMDSLTHAGQRPCDLADEEVLSLLEELAR (UniProt Q9BZL4) | -0.278
PECAM1_P16284_109_CTVIVNNK (UniProt P16284) | 0.476
PHF11_Q9UIL8_135_NYHFFCAK (UniProt Q9UIL8) | 0.156
PEPD_P12955_158_GVNTDSGSVCR (UniProt P12955) | -0.0568
PIK3R4_Q99570_955_EQCNAER (UniProt Q99570) | -0.105
